Assay results taken from the supplement of paper PMC13380429.

Test system: Vero E6 infected with SARS-CoV-2
Assay: inhibition of SARS-CoV-2 cytopathic effect; higher = more antiviral protection, active = above 15
Details: 48 h

Measured: inhibition of SARS-CoV-2 cytopathic effect

O=C(CCc1ccc(O)cc1)c1c(O)cc(O)cc1O[C@@H]1O[C@H](CO)[C@@H](O)[C@H](O)[C@H]1O [phlorizin]
inactive: 1 nM -2.08% | 8.33 nM 0% | 100 nM -10.3% | 833.33 nM 0.18% | 10000 nM 1.43%

Oc1ccc(/C=C/c2cc(O)cc(O)c2)cc1 [resveratrol]
inactive: 1 nM 1.06% | 8.33 nM 0.64% | 100 nM -2.17% | 833.33 nM -0.25% | 10000 nM 3.82%

N[C@@H](Cc1ccc(Cl)cc1)C(=O)O (racemic) [fenclonine-(+/-)]
inactive: 1 nM 1.09% | 8.33 nM 0.73% | 100 nM 0.7% | 833.33 nM 4.29% | 10000 nM 3%

COC(=O)N[C@H](C(=O)N1CC2(CC2)C[C@H]1c1nc(-c2ccc3c(c2)C(F)(F)c2cc(-c4ccc5[nH]c([C@@H]6[C@H]7CC[C@H](C7)N6C(=O)[C@@H](NC(=O)OC)C(C)C)nc5c4)ccc2-3)c[nH]1)C(C)C [ledipasvir]
inactive: 1 nM -1% | 8.33 nM 1.14% | 100 nM -1.6% | 833.33 nM -5.39% | 10000 nM -5.41%

CC(=O)Nc1c(I)c(C(=O)O)c(I)c(N(C)C(C)=O)c1I [metrizoic-acid]
inactive: 1 nM -1.11% | 8.33 nM 0.34% | 100 nM 0.21% | 833.33 nM 2.48% | 10000 nM 1.65%

Cc1cc2c(C(C)C)c(O)c(O)c(C=O)c2c(O)c1-c1c(C)cc2c(C(C)C)c(O)c(O)c(C=O)c2c1O [gossypol]
inactive: 1 nM -0.82% | 8.33 nM -3.04% | 100 nM -0.64% | 833.33 nM -2.5% | 10000 nM -6.17%

COc1ccc(C2CNC(=O)C2)cc1OC1CCCC1 (stereo not given) [rolipram]
inactive: 1 nM 0.987% | 8.33 nM 0.267% | 100 nM -1.59% | 833.33 nM -0.223% | 10000 nM -5.08%

CSc1nc(-c2ccc(F)cc2)c(-c2ccnc(N[C@@H](C)c3ccccc3)c2)[nH]1
inactive: 1 nM -3.63% | 8.33 nM -2.6% | 100 nM -5.98% | 833.33 nM -4.77% | 10000 nM 1.96%

CCc1ccccc1OC[C@@H](O)CN[C@H]1CCCc2ccccc21
inactive: 1 nM -1.78% | 8.33 nM -0.44% | 100 nM -3.44% | 833.33 nM -0.6% | 10000 nM -4.25%

O=c1c(O)c(-c2cc(O)c(O)c(O)c2)oc2cc(O)cc(O)c12 [myricetin]
inactive: 1 nM -0.44% | 8.33 nM 0.2% | 100 nM 3.15% | 833.33 nM 5.8% | 10000 nM 0.05%

NC(N)=Nc1nc(CSCCN/C=N/S(=O)(=O)c2ccc(Br)cc2)cs1 [ebrotidine]
inactive: 1 nM -0.49% | 8.33 nM 1.21% | 100 nM 5.48% | 833.33 nM -0.19% | 10000 nM -2.58%

N#Cc1cn([C@@H]2O[C@H](CO)[C@@H](O)[C@H]2O)c2ncnc(N)c12 [toyocamycin]
inactive: 1 nM 0.31% | 8.33 nM 2.87% | 100 nM 4.68% | 833.33 nM -0.02% | 10000 nM -0.24%

CO[C@@]1(NC(=O)CSCC#N)C(=O)N2C(C(=O)O)=C(CSc3nnnn3C)CS[C@@H]21 [cefmetazole]
inactive: 1 nM 1.84% | 8.33 nM 1.39% | 100 nM 1.15% | 833.33 nM 2.93% | 10000 nM 2.49%

CCCCCCCCCCCCC/C=C/[C@@H](O)[C@@H](N)CO[P@](=O)(O)OCC[N+](C)(C)C [sphingosylphosphorylcholine]
inactive: 1 nM -0.9% | 8.33 nM -2.99% | 100 nM 3.74% | 833.33 nM -2.02% | 10000 nM 3.54%

COc1cc(N2CCC(O)CC2)ccc1Nc1cc(Nc2ccccc2S(=O)(=O)C(C)C)c2cc[nH]c2n1
inactive: 1 nM 5.38% | 8.33 nM 3.7% | 100 nM -1.89% | 833.33 nM 0.98% | 10000 nM -7.51%

CC(c1cc2ccccc2s1)N(O)C(N)=O (stereo not given) [zileuton]
inactive: 1 nM -2.05% | 8.33 nM -0.81% | 100 nM 1.43% | 833.33 nM -1.9% | 10000 nM -1.8%

O=C1C(=Cc2cccnc2)C(=O)c2ccccc21
inactive: 1 nM 1.43% | 8.33 nM 1% | 100 nM 3.58% | 833.33 nM 5.97% | 10000 nM 5.97%
